According to PubChem BioAssay (Tox21):
Results filed as inconclusive are left out. Entries that show only a call come without a potency. Where a structure was tested more than once in an assay, its records may differ in their call. Activity calls are given as the source filed them. Unless noted, calls come from the whole dose curve.

Columns and labels:
[1] = Caspase-3/7 induction in CHO-K1 cells by small molecules, qHTS assay (AID 1346980; active = well fitted curve in the direction sought with a large enough effect in the repeat runs; an effect the other way counts as inactive or inconclusive; note: nearly all actives have a fitted effect of over 15% in size)
Procedure, shortened: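 Wild-type CHO-K1 cells exposed to compounds for 17hr at 37 C, 5% CO2. Caspase-3/7 activity then measured by Caspase-Glo 3/7 luminescence after 30min at room temperature.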

[2] = Caspase-3/7 induction in HepG2 cells by small molecules, qHTS cell viability counter screen (AID 1346981; active = well fitted curve in the direction sought with a large enough effect in the repeat runs; an effect the other way counts as inactive or inconclusive; note: nearly all actives have a fitted effect of over 30% in size; note: potency is the fitted concentration of half-maximal effect)
Procedure, shortened: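 In this quantitative HTS counter screen, compounds delivered in DMSO were left on unmodified HepG2 cells for 16 hr at 37 C. Viability was then determined fluorometrically with CellTiter-Fluor, in parallel with caspase-3/7 induction in the same wells.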

[3] = molecular target: Nuclear receptor subfamily 1 group I member 2 (Homo sapiens) (UniProt O75469); test: Human pregnane X receptor (PXR) small molecule agonists, qHTS assay (AID 1346982; active = well fitted curve in the direction sought with a large enough effect in the repeat runs; an effect the other way counts as inactive or inconclusive; note: nearly all actives have a fitted effect of over 35% in size; note: potency is the fitted concentration of half-maximal effect)
Procedure, shortened: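 Reporter HepG2 cells expressing PXR-Luc are cultured in charcoal-stripped FBS (5%), treated with compounds for 24 hr at 37 C, and assayed by ONE-Glo luminescence after 30 min at room temperature.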

[4] = molecular target: Nuclear receptor subfamily 1 group I member 2 (Rattus norvegicus) (UniProt Q9R1A7); test: Rat pregnane X receptor (rPXR) activation by small molecules, qHTS assay (AID 1346983; active = well fitted curve in the direction sought with a large enough effect in the repeat runs; an effect the other way counts as inactive or inconclusive; note: nearly all actives have a fitted effect of over 20% in size; note: potency is the fitted concentration of half-maximal effect); details: rPXR luciferase reporter cells, One-Glo luminescence, 24 h; max activation: stronger effect = higher value
Procedure, shortened: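 Cell-based rPXR activation assay: rPXR cells, 2,000 per well, rested 5hr at 37 C, then exposed to compounds in DMSO for 24 hr at 37 C. Luciferase activity read by One-Glo luminescence after 30 min at room temperature.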

[5] = molecular target: Nuclear receptor subfamily 1 group I member 2 (Homo sapiens) (UniProt O75469); test: CYP3A4 induction through human pregnane X receptor (PXR) by small molecules, qHTS assay (AID 1346984; active = well fitted curve in the direction sought with a large enough effect in the repeat runs; an effect the other way counts as inactive or inconclusive; note: nearly all actives have a fitted effect of over 40% in size; note: potency is the fitted concentration of half-maximal effect)
Procedure, shortened: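 Induction measured in HepG2-based DPX-2 cells co-expressing human PXR and a CYP3A4 promoter-driven luciferase. After a 24-hour compound exposure, cells received CYP3A4 luciferin substrate at 3uM final for 3 hours, and light output was then recorded.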

[6] = molecular target: Nuclear receptor subfamily 1 group I member 2 (Homo sapiens) (UniProt O75469); test: Human pregnane X receptor (PXR) activation by small molecules, qHTS assay (AID 1346985; active = well fitted curve in the direction sought with a large enough effect in the repeat runs; an effect the other way counts as inactive or inconclusive; note: nearly all actives have a fitted effect of over 40% in size; note: potency is the fitted concentration of half-maximal effect)
Procedure, shortened: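 DPX-2 cells (HepG2 co-transfected with a PXR response element and a CYP3A4-promoter luciferase construct) were seeded at 2,000 per well, rested 5 hr at 37C, then exposed to DMSO-dissolved compounds for 24 hr. Activation was read as luciferase luminescence.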

[7] = molecular target: Acetylcholinesterase (Homo sapiens) (UniProt P22303); test: Acetylcholinesterase (AChE) small molecule antagonists: colormetric cell-based qHTS assay (AID 1347395); note: nearly all actives have a fitted effect of over 30% in size; note: potency is the fitted concentration of half-maximal effect
Procedure, shortened: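 Endogenous AChE of human neuroblastoma SH-SY5Y cells was measured with an Ellman-type DTNB/acetylthiocholine mix. Compound pretreatment lasted 30 min at 37 C; substrate reaction ran 90 min at 37 C.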

[8] = molecular target: Acetylcholinesterase (Homo sapiens) (UniProt P22303); test: Acetylcholinesterase (AChE) small molecule antagonists: enzyme-based qHTS assay (AID 1347397); details: Potency: AChE enzyme activity inhibition; note: nearly all actives have a fitted effect of over 55% in size
Procedure, shortened: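 Colorimetric DTNB read-out of thiocholine released from acetylthiocholine by recombinant human AChE (50 mU/mL as dispensed). Compounds were preincubated 30 min at RT before substrate/DTNB addition, with a 10 min RT reaction.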

[9] = molecular target: Acetylcholinesterase (Homo sapiens) (UniProt P22303); test: Acetylcholinesterase (AChE) small molecule antagonists: fluorescence cell-based qHTS assay (AID 1347398); details: Potency: AChE activity; note: nearly all actives have a fitted effect of over 50% in size; note: potency is the fitted concentration of half-maximal effect
Procedure, shortened: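 SH-SY5Y, 2,000 cells/well, attached overnight; cmpd 30 min 37 C; acetylthiocholine/Thiolite Green cocktail 40 min RT; fluorescence Ex/Em 490/520 nm.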

[10] = Caspase-3/7 induction in CHO-K1 cells by small molecules, qHTS cell viability counter screen (AID 1346979; active = well fitted curve in the direction sought with a large enough effect in the repeat runs; an effect the other way counts as inactive or inconclusive; note: nearly all actives have a fitted effect of over 35% in size; note: potency is the fitted concentration of half-maximal effect)
Procedure, shortened: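 In the same wells as the caspase read, viability of compound-treated wild-type CHO-K1 cells was assessed using CellTiter-Fluor, added after 16hr at 37C and measured by fluorescence following 1hr further incubation.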

Sequence of Nuclear receptor subfamily 1 group I member 2 (Rattus norvegicus) (Q9R1A7 whole entry, looked up): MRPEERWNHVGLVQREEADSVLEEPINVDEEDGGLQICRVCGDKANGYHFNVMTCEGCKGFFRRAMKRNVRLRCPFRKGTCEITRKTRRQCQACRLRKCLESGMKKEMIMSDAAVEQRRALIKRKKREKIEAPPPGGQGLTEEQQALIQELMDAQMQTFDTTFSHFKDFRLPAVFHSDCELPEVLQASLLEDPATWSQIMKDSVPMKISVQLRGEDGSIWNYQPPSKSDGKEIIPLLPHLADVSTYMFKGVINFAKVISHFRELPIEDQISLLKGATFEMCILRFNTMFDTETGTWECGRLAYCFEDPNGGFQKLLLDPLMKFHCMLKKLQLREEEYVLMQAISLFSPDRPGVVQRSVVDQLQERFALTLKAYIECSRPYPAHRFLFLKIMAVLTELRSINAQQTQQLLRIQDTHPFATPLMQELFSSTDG
Sequence of Acetylcholinesterase (Homo sapiens) (P22303 whole entry, looked up): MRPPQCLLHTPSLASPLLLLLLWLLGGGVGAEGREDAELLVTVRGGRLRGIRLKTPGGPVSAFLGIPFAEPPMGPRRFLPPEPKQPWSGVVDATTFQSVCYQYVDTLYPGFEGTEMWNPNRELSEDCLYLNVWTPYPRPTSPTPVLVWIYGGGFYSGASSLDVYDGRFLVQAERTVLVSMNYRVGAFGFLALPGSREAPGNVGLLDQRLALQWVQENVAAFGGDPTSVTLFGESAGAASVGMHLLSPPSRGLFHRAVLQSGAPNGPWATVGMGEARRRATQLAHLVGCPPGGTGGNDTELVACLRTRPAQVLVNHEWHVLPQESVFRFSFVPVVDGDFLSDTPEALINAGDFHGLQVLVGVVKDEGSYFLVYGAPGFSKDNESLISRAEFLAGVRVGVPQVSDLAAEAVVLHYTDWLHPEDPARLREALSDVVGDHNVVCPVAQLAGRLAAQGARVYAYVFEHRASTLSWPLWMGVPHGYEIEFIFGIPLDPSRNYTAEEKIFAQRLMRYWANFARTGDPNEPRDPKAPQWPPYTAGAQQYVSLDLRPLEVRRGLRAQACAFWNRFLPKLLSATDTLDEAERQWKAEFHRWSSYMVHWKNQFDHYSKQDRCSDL
Sequence of Nuclear receptor subfamily 1 group I member 2 (Homo sapiens) (O75469 whole entry, looked up): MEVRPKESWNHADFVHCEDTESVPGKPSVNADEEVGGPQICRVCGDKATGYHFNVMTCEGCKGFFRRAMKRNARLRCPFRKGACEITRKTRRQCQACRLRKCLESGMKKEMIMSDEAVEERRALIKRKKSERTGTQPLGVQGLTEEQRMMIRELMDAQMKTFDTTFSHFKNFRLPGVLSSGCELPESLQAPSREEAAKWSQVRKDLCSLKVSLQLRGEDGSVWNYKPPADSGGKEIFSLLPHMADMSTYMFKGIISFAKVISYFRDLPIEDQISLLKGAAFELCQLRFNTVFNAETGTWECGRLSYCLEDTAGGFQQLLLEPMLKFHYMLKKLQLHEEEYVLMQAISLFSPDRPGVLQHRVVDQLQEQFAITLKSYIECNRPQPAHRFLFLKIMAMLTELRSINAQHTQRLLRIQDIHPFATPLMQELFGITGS

CC(=O)O[C@H]1CC[C@@]2(C)C(=CC[C@@H]3[C@@H]2CC[C@]2(C)C(=O)CC[C@@H]32)C1
Potency [1]: inactive | Potency [2]: inactive | Potency [3]: 54.5 µM (active) | max activation [4]: -1.42% (inactive) | Potency [5]: inactive | Potency [6]: inactive | Potency [7]: inactive | Potency [8]: inactive | Potency [9]: inactive

N#Cc1ccccc1Cl
Potency [10]: inactive | Potency [2]: inactive | Potency [7]: inactive | Potency [8]: inactive | Potency [9]: inactive

BrCC(Br)c1ccccc1 (configuration not stated)
Potency [10]: inactive | Potency [2]: inactive | Potency [3]: inactive | Potency [7]: inactive | Potency [8]: inactive | Potency [9]: inactive

CCCCCCCCCCBr
Potency [10]: inactive | Potency [2]: inactive | Potency [3]: inactive | Potency [7]: inactive | Potency [8]: inactive | Potency [9]: inactive

CC(Cc1ccc(C(C)(C)C)cc1)CN1C[C@@H](C)O[C@@H](C)C1 (some centres not stated)
Potency [1]: inactive | Potency [2]: inactive | Potency [3]: 30.6 µM (active) | Potency [7]: inactive | Potency [8]: inactive | Potency [9]: inactive

Clc1ccc(CO/N=C(\Cn2ccnc2)c2ccc(Cl)cc2Cl)c(Cl)c1
Potency [10]: 16.8 µM (active) | Potency [3]: 8.41 µM (active) | Potency [4]: 25.1 µM (active) | Potency [5]: inactive | Potency [6]: 1.41 µM (active) | Potency [7]: inactive | Potency [9]: inactive

c1ccc(Nc2ccc3ccccc3c2)cc1
Potency [10]: 54.5 µM (active) | Potency [7]: inactive | Potency [8]: inactive | Potency [9]: inactive

COP(=O)(CCC(=O)NCO)OC
Potency [10]: inactive | Potency [2]: inactive | Potency [7]: inactive | Potency [8]: inactive | Potency [9]: inactive

C[C@]12CC[C@@H]3c4ccc(OC(=O)N(CCCl)CCCl)cc4CC[C@H]3[C@@H]1CC[C@@H]2O
Potency [1]: inactive | Potency [2]: inactive | Potency [3]: inactive | Potency [5]: inactive | Potency [6]: inactive | Potency [7]: inactive | Potency [8]: inactive | Potency [9]: inactive

CCOC(=O)CC(=O)CCl
Potency [1]: inactive | Potency [2]: inactive | Potency [3]: inactive | Potency [7]: inactive | Potency [8]: inactive | Potency [9]: inactive

C=CC(=O)OCC(COC(=O)C=C)(COC(=O)C=C)COC(=O)C=C
Potency [10]: 3.86 µM (active) | Potency [2]: 15.4 µM (active) | Potency [7]: inactive | Potency [8]: inactive | Potency [9]: inactive

COc1cccc2c1C(=O)c1c(O)c3c(c(O)c1C2=O)C[C@@](O)(C(=O)CO)CC3OC1CC(N2CCOC(OC)C2)C(O)C(C)O1 (some centres not stated)
Potency [10]: 9.44 µM (active) | Potency [2]: 16.8 µM (active) | Potency [3]: inactive | Potency [7]: 12.3 µM (active) | Potency [9]: 11 µM (active)

c1ccc2c(c1)[nH]c1cnccc12
Potency [10]: inactive | Potency [2]: inactive | Potency [7]: inactive | Potency [8]: inactive

[Cl][Sn]([c]1ccccc1)([c]1ccccc1)[c]1ccccc1
Potency [10]: 0.326 µM (active) | Potency [2]: 5.8 µM (active) | activity, negative = inhibition [7]: 1.75% [at 23.6 µM] (inactive) | activity change, negative = inhibition [8]: 0% [at 23.6 µM] (inactive) | activity change, negative = inhibition [9]: 12.9% [at 23.8 µM] (inactive)

C=CC(=O)N(C)C
Potency [10]: inactive | Potency [2]: inactive | Potency [7]: inactive | Potency [8]: inactive | Potency [9]: inactive

CN(C)CCc1c[nH]c2ccc(O)cc12
Potency [1]: inactive | Potency [2]: inactive | Potency [3]: inactive | Potency [7]: inactive | Potency [8]: inactive | Potency [9]: inactive

CC(=O)Nc1ccc2c(c1)Cc1ccccc1-2
Potency [10]: inactive | Potency [2]: inactive | Potency [3]: 24.7 µM (active) | Potency [7]: inactive | Potency [8]: inactive | Potency [9]: inactive

Oc1cccc(-c2ccccc2)c1
Potency [1]: inactive | Potency [2]: inactive | Potency [3]: 48.6 µM (active) | Potency [7]: inactive | Potency [8]: inactive | Potency [9]: inactive

Clc1ccc(CCC(Cn2ccnc2)Sc2c(Cl)cccc2Cl)cc1 (configuration not stated)
Potency [10]: 11.9 µM (active) | Potency [3]: 4.22 µM (active) | Potency [5]: inactive | Potency [6]: 4.47 µM (active) | Potency [7]: inactive | Potency [9]: inactive

[Hg+2].[I-].[I-]
Potency [10]: 21.7 µM (active) | Potency [2]: 61.1 µM (active) | Potency [3]: 2.43 µM (active) | Potency [7]: inactive | Potency [9]: 28.3 µM (active)

ClC1=C(Cl)C2(Cl)C3C(Cl)C=CC3C1(Cl)C2(Cl)Cl (configuration not stated)
Potency [2]: inactive | Potency [7]: inactive | Potency [8]: inactive | Potency [9]: inactive

O=[N+]([O-])c1ccc(Oc2ccc(C(F)(F)F)cc2[N+](=O)[O-])cc1
Potency [1]: inactive | Potency [2]: inactive | Potency [7]: inactive | Potency [8]: inactive | Potency [9]: inactive

CC(=O)/C=C/c1ccc2c(c1)OCO2
Potency [1]: inactive | Potency [3]: 61.4 µM (active) | Potency [8]: inactive

Clc1ccc(C(c2ccccc2Cl)C(Cl)(Cl)Cl)cc1 (configuration not stated)
Potency [2]: inactive | Potency [3]: 34.6 µM (active) and inactive | Potency [7]: inactive | Potency [8]: inactive | Potency [9]: inactive

NC(=O)CCl
Potency [1]: inactive | Potency [2]: inactive | Potency [3]: inactive | Potency [7]: inactive | Potency [8]: inactive | Potency [9]: inactive

ClC1=C(Cl)[C@]2(Cl)[C@H]3[C@H]([C@H]4C=C[C@H]3C4)[C@@]1(Cl)C2(Cl)Cl
Potency [1]: inactive | Potency [2]: inactive | Potency [7]: inactive | Potency [8]: inactive | Potency [9]: inactive

O=[N+]([O-])c1cc([N+](=O)[O-])c2ccccc2c1
Potency [1]: inactive | Potency [8]: inactive

CC(C)CCCCCCCOP(=O)(Oc1ccccc1)Oc1ccccc1
Potency [2]: inactive | Potency [3]: 6.89 µM (active) | Potency [7]: inactive | Potency [8]: inactive

Cc1cc(SCc2sc(-c3ccc(C(F)(F)F)c(F)c3)nc2C)ccc1OCC(=O)O
Potency [1]: inactive | Potency [3]: 24.3 µM (active) | Potency [7]: inactive | Potency [9]: inactive

CC1CCC(C(C)C)C(OC(=O)c2ccccc2N)C1 (configuration not stated)
Potency [3]: 19.1 µM (active) | max activation [4]: 13.1% (inactive) | Potency [5]: inactive | Potency [7]: inactive | Potency [8]: inactive | Potency [9]: inactive

CCN(CC)c1c([N+](=O)[O-])cc(C(F)(F)F)c(N)c1[N+](=O)[O-]
Potency [1]: inactive | Potency [2]: inactive | Potency [7]: inactive | Potency [8]: inactive | Potency [9]: inactive

O=[N+]([O-])c1cc(Cl)ccc1Cl
Potency [2]: inactive | Potency [3]: inactive | Potency [7]: inactive | Potency [8]: inactive | Potency [9]: inactive

O=[N+]([O-])c1c2ccccc2cc2ccccc12
Potency [1]: inactive | Potency [3]: 21.7 µM (active) | Potency [7]: inactive | Potency [8]: inactive | Potency [9]: inactive

O=C(CBr)c1ccc(O)cc1
Potency [1]: inactive | Potency [2]: inactive | Potency [3]: inactive | Potency [7]: inactive | Potency [8]: inactive | Potency [9]: inactive

CCOC(=O)C1(c2ccccc2)CCN(CCC(C#N)(c2ccccc2)c2ccccc2)CC1
Potency [1]: inactive | Potency [2]: inactive | Potency [5]: 1.41 µM (active) | Potency [6]: 1.12 µM (active) | Potency [7]: inactive | Potency [8]: inactive | Potency [9]: inactive
